Screening data from PubChem BioAssay.
BJeLR viability: BJeLR cell viability loss; BJeLR (HRASV12) viability, CellTiter-Glo ATP luminescence, 48 h; inhibition, % (test concentration not listed); 0.17% of 300,000 active; AID 1554; in the data active = inhibition above about 50%
Sa ugtP lethal: kills S. aureus RN4220 lacking UgtP; S. aureus RN4220 ugtP deletion, OD600 growth, 16 h; growth inhibition, % (no concentration beside the values); 0.54% of 330,000 active; in the data active = growth inhibition above about 68%
RN4220 kill: kills Staphylococcus aureus RN4220. 0.33% of 330,000 active. S. aureus RN4220 growth, OD600, 16 h. inhibition, % (test concentration not listed); in the data active = inhibition above about 85%
PrPC TRFRET: reduces human prion protein on the cell surface. cell surface PrPC, TR-FRET read-out. inhibition, % at 13.8 µM. 0.43% of 370,000 active; in the data active = inhibition above about 24%
PrPC TRFRET cf: confirmation of inhibitors of cell surface human prion protein; shares compounds with PrPC TRFRET; cell surface PrPC level, TR-FRET; inhibition, % at 13.8 µM; 65% of 1,500 active; AID 743200; in the data active = inhibition above about 25%
LD9 tox: kills or reduces viability of LD9 cells in PrPc counter-screen; shares compounds with PrPC TRFRET; LD9 cells cytotoxicity, luminescence viability; inhibition, % at 13.8 µM; 29% of 1,500 active; in the data active = inhibition above about 9.5%
Numbers stand for hits; - = inactive; . = not tested or not shown. The list is not random: actives were taken first. Their share in the collection is about 0.95%.

SMILES	BJeLR viability	Sa ugtP lethal	RN4220 kill	PrPC TRFRET	PrPC TRFRET cf	LD9 tox
Cc1cc(C)c(S(=O)(=O)NCc2ccc3c(c2)cc(C)n3C)c(C)c1	-	-	-	39.1	43.4	-
O=C(Cc1ccccc1)NNc1ccc2ccccc2c1	-	.	.	30	-	-
CC(=O)Nc1sc2c(c1-c1nc3ccccc3s1)CN(C(C)C)CC2	.	-	-	38	-	26
Cc1cc(C)c(S(=O)(=O)Oc2ccccc2[N+](=O)[O-])c(C)c1	.	-	-	-	.	.
O=C(Nc1nc(-c2ccccn2)cs1)c1ccc(F)c(S(=O)(=O)N2CCOCC2)c1	.	-	-	27	33	18
CCOc1cccc(-c2c(C(=O)NN=C(C)c3cccnc3)nnn2-c2nonc2N)c1	.	-	-	.	.	.
CN1C2CCC1CC(=NO)C2	-	-	-	84	-	-
COc1ccc2sc3ccccc3c(=O)c2c1OC	-	-	-	29.0	38.1	-
Cc1c(CCC(=O)O)c(=O)oc2c(C)c3occ(-c4ccc(Br)cc4)c3cc12	-	-	-	-	.	.
CC1CC(C)C(=NNC(N)=O)C(C(O)CC2CCC(=O)NC2=O)C1 (configuration not stated)	.	-	-	84	43	15
Cc1ccc(Oc2ccc(Cl)cc2N)cc1	-	-	-	-	.	.
Clc1cccc(CNc2nc(-c3ccccn3)nnc2-c2ccccc2)c1	.	.	.	29	37	43
C=CCNC(=O)c1onc(CSc2ccccc2)c1C(=O)O	-	-	-	-	.	.
C(=NNc1nncc2ccccc12)c1ccccn1	.	-	-	.	.	.
Cc1ccc(N/C(N)=N/c2nc3c(c(=O)[nH]2)CCCC3)c(C)c1	-	-	-	-	.	.
CCOC(CCn1ccc(O)c(Cc2ccc(Cl)cc2)c1=O)OCC	-	-	-	35	-	-
O=C(O)c1ccc(C=NNC(=S)NCc2ccccc2)cc1	.	-	-	.	.	.
CCc1cc2ccccc2nc1SCC(=O)Nc1cc(OC)c(OC)cc1C(=O)O	-	.	.	39.6	-	-
CC(=O)Nc1ccc(NC(=O)c2nc(S(=O)(=O)Cc3ccccc3)ncc2Cl)cc1	-	-	-	65.1	-	78.2
Cc1ccc(S(=O)(=O)Oc2ccc(C=NNC(=O)c3nn(C)cc3[N+](=O)[O-])cc2)cc1	.	-	-	.	.	.
Cc1ccsc1C=NNC(=O)CNC(=O)c1cccc([N+](=O)[O-])c1C	.	-	-	.	.	.
COCCNC(=S)NN=Cc1ccc(-c2ccc([N+](=O)[O-])cc2)o1	.	-	-	.	.	.
Clc1c(CSc2nc3ccccc3o2)nc2ccccn12	-	-	-	-	.	.
CC1CN=C(N(C(=O)Nc2ccccc2)C(C)C)S1 (configuration not stated)	-	-	-	-	.	.
CC(=NNC(=O)COc1ccc(C(C)(C)C)cc1)c1ccc(OC(F)F)cc1	.	-	-	.	.	.
SMILES	BJeLR viability	Sa ugtP lethal	RN4220 kill	PrPC TRFRET	PrPC TRFRET cf	LD9 tox
Cc1cc2cc(CNC(=O)c3cccc([N+](=O)[O-])c3)ccc2n1C	-	-	-	37	-	-
O=C(N/N=C/c1cc(Cl)ccc1O)c1ccccc1Br	-	.	.	-	.	.
CN(/N=C/c1ccc(Cl)cc1Cl)c1ncc(Cl)cc1C(F)(F)F	-	.	.	-	.	.
Cc1ccccc1OCC(O)=C(C#N)c1nc2ccccc2[nH]1	.	-	-	.	.	.
CC(/C=C/c1ccco1)=NNC(=O)CNc1cccc(C)c1	.	-	-	.	.	.
CCC1CCCCN1S(=O)(=O)c1ccc(NC(=O)c2nc(S(C)(=O)=O)ncc2Cl)cc1 (configuration not stated)	-	.	.	79.0	83.3	96.9
O=C(CN1CCN(Cc2ccccc2Cl)CC1)NN=C/C=C/c1ccccc1[N+](=O)[O-]	.	-	-	.	.	.
CC(=O)Nc1sc2c(c1-c1nc3ccccc3s1)CCCN(C(C)C)C2	.	.	.	38	30	33
Cc1ccn2c(Nc3ccc4c(c3)OCO4)c(-c3ccccn3)nc2c1	-	-	-	-	.	.
COc1ccc(C(=O)N/N=C/c2ccc(OC)c(COc3ccc(F)cc3)c2)cc1	-	.	.	-	.	.
CCOC(=O)[C@]12Cc3cc(OC)ccc3[C@H]1N(C1CCCCC1)C(=O)c1ccccc12	.	.	.	26.4	41.6	95.1
O=C(CSc1ccc2ccccc2c1Br)Nc1cccc(S(=O)(=O)NC2=NCCCCC2)c1	-	-	-	39.3	47.6	-
COc1cccc(CNC(=O)[C@H]2CCCN2C(=O)[C@H]2CCCN2C(=O)c2cccc(F)c2)c1	.	.	.	-	.	.
CC(C)n1c(/C=C/[C@@H](O)C[C@@H](O)CC(=O)O)c(-c2ccc(F)cc2)c2ccccc21	-	.	.	-	.	.
COC(=O)C1=C(C)N(Cc2cccc(C(F)(F)F)c2)C(=NCc2cc(OC)c(OC)c(OC)c2)NC1CCc1ccccc1 (configuration not stated)	.	.	.	31	26	-
COc1cc(C(=O)Nc2ccc3c(c2)ncn3C)cc(OC)c1OC	-	-	-	77	73	-
S=c1[nH]nc(-c2ccccc2)n1N=Cc1cccc(Cl)c1	.	-	-	.	.	.
Cc1ccc(S(=O)(=O)Nc2cccc(-c3cn4ccsc4n3)c2)cc1	-	-	-	-	.	.
Cc1csc(NC(=O)c2cc3c(s2)CCCC3)n1	-	-	-	26	-	-
N#CC(=Cc1cccc(Oc2ccc(C(F)(F)F)cc2[N+](=O)[O-])c1)c1nc2ccccc2[nH]1	.	-	-	.	.	.
O=c1nc(SCc2cccc(C(F)(F)F)c2)nc2ccccn12	-	.	.	34	-	-
c1ccc(-c2nnc(-c3ccccn3)nc2NC2CCCCC2)cc1	66	-	97	38	33	45
Oc1[nH]c2ccccc2c1N=Nc1ccccn1	.	.	.	-	.	.
C=CCn1c(=O)c2ccccc2n2c(SCC(N)=O)nnc12	-	-	-	36	35	-
Cc1cc(NC(=O)COc2ccc3ccccc3c2Br)no1	.	-	-	80.5	101.0	-
SMILES	BJeLR viability	Sa ugtP lethal	RN4220 kill	PrPC TRFRET	PrPC TRFRET cf	LD9 tox
CCc1cc2cccc(C)c2nc1SCC(=O)Nc1nonc1C	-	-	-	31	35	-
COc1ccc(Oc2cnn(-c3ccccc3)c(=O)c2Br)cc1	-	-	-	27	36	-
CC(=O)Nc1ccc(NC(=O)c2cc([N+](=O)[O-])cc([N+](=O)[O-])c2)cc1	-	-	-	-	.	.
CN(C(=O)COC(=O)c1ccccc1Nc1ccccc1)c1c(N)n(Cc2ccccc2)c(=O)[nH]c1=O	-	-	-	29	38	-
Cc1cc(Br)cn2c(Cc3ccccc3)c(-c3ccco3)nc12	.	.	.	35	50	-
COc1cc2nc(C3CCC3)n(NC(=O)C3CCCC(OC)C3)c(=O)c2cc1OC (configuration not stated)	-	-	-	-	.	.
CCC(C)(C)n1nnnc1CN1CCC(c2nc3ccc(C)cc3[nH]2)CC1	-	-	-	33	32	-
